Results from PubChem BioAssay (NCI).
About 83,000 compounds went through this panel and 20% of them were active in at least one assay; those are over-represented in the sample as a whole.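 Method: cells in 96-well plates; compound added at one concentration; 48 h incubation; percent growth measured; values under 10 scored active.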 A number with no mark means an inactive call. The source made the active and inactive calls.

Legend:
Assay in all cases: NCI-60 one-dose screen, 48 h (100 = growth as untreated, 0 = no growth, -100 = all killed)
Conditions in all cases: 10 µM unless noted
T-47D breast = test system: T-47D breast
MDA-MB-435 melanoma = test system: MDA-MB-435 melanoma
SW-620 colon = test system: SW-620 colon
MCF7 breast = test system: MCF7 breast
HCT-116 colon = test system: HCT-116 colon
HCC-2998 colon = test system: HCC-2998 colon
KM12 colon = test system: KM12 colon

Row | SMILES | growth (T-47D breast) | growth (MDA-MB-435 melanoma) | growth (SW-620 colon) | growth (MCF7 breast) [%] | growth (HCT-116 colon) | growth (HCC-2998 colon) | growth (KM12 colon)
1 | COC(=O)C(=Cc1ccccc1[N+](=O)[O-])C(=O)OC | 22.6% | 15.5% | 34.7% | 15.4 | 6.83% (active) | 55.2% | 15.7%
2 | COc1ccc2c(c1)C(C)Cc1c(ncnc1-n1cnc3ccccc31)N2C (stereo unspecified) | 56.9% | 0.335% (active) | 23.8% | 18.6 | 10.3% | 25.4% | 17.8%
3 | O=C(OCc1ccc2c(Cl)cc(Cl)c(O)c2n1)N1CCNCC1 | 29.9% | 48.9% | 26.2% | 34.6 | 27.5% | 60.2% | 31.5%
4 | COc1ccc(C(C(=O)O)c2ccc(OC)cc2)cc1 | 118% | 115% | 107% | 101 | 108% | 116% | 111%
5 | O=C(O)c1cn(C2CC2)c2cc(N3CCN(Cc4cc(Cl)ccc4O)CC3)c(F)cc2c1=O | 67.4% | 74.2% | 83.6% | 54.6 |  | 82.4% | 62.5%
6 | CC1(C)OC2[C@@H](CNC(=O)NC(=O)NC(=O)CI)O[C@@H](n3cnc4c(NC(=O)Nc5ccccc5)ncnc43)[C@H]2O1 (stereo partly specified) | 49% | 83.8% | -41.9% (active) | 33 | 51.2% | 94% | 84.2%
7 | CC1Cc2c(Cl)ncnc2N(C)c2ccc(O)cc21 (stereo unspecified) | 81.7% | 30.5% | 38.1% | 55.1 | 65.6% | 59.4% | 10.4%
8 | CCCCCC1CCCCN1C(=O)OCCCC (stereo unspecified) | 99.1% | 105% | 111% | 96.7 | 109% |  | 104%
9 | O=C(CCCCCCSc1nc(-c2ccc(Cl)cc2)cc(-c2ccc(Cl)cc2)n1)NO | 13.2% | 43.5% | 35.8% | 14.5 | 18.4% | 78.7% | 47.4%
10 | O=C(OCc1ccc2c(Cl)cc(Cl)c(O)c2n1)N1CCN(C(=O)c2cc3cc(F)ccc3[nH]2)CC1 | 62.2% | -54.5% (active) | 16.9% | 14.5 |  | 22.6% | -15.2% (active)
11 | COc1ccc(-c2cc(-c3ccc(Cl)cc3)nc(SCCCCCCC(=O)NO)n2)cc1 | -2.44% (active) | 39.2% | 25.5% | 22.1 |  | 59.8% | 45.9%
12 | C#CCOc1ccc(C2=NN(CC3CC3)C3N=C(Cl)c4ncn(CC5CC5)c4N23)cc1OCC#C (stereo unspecified) | 28.2% | 80.8% | 91.8% | 78.8 | 80.5% | 119% | 46.6%
13 | COc1cc2c(cc1OC(C)=O)C(=O)CCCC2 | 101% | 102% | 95.8% | 92.3 | 82.6% | -10.1% (active) | 106%
14 | CCOc1cc(/C=N\NC(=O)N/N=C/c2ccc(O)c(OCC)c2)ccc1O | 29.5% | -14.6% (active) | 20.9% | 17.4 | 24.8% | 41% | 21.2%
15 | CCOC(=O)C(=Cc1ccccc1[N+](=O)[O-])C(=O)OCC | 25.5% | 15.6% | 19.2% | 10.4 |  | 48.3% | -17.7% (active)
16 | CC(C)[C@H]1COC(=O)N1[C@@H]1C(=O)N([C@@H](CCC(=O)N2CCN(C3CCCC3)CC2)C(=O)N[C@@H]2CCCc3ccccc32)[C@@H]1/C=C/c1cccc(Cl)c1 | 61.4% | 32.7% | 61.9% | 34.7 | 32.7% | 51.8% | 48.8%
17 | Nc1nc(Cl)c2ncn(Cc3cc4c(cc3I)OCO4)c2n1 | 30.9% | 34.6% | 18.3% | 18.9 | 16.7% | 76.4% | 9.48% (active)
18 | Cn1cc(-c2noc(-c3cn(C)c4ncc(F)cc34)n2)c2cc(Cl)ccc21 | 14% | 68.5% | 47.4% | 38.5 | 44.5% | 97% | 61.1%
19 | O=C(N[C@@H]1CCCc2ccccc21)[C@H](CCC(=O)N1CCN(C2CCCCC2)CC1)N1C(=O)[C@@H](N2C(=O)OC[C@@H]2c2ccccc2)[C@H]1/C=C/c1ccccc1 | 44.4% | 9.89% (active) | 37.7% | 16.5 | 23.8% | 11.6% | 35.5%
20 | N#Cc1ccc(-c2ccc(COc3ccc(CC4SC(=O)NC4=O)cc3)cc2)cc1 (stereo unspecified) | 35.8% | 45.4% | 80.1% | 38.1 | 42.5% | 83.2% | 61.9%
21 | C[N+](C)(C)c1ncnc2[n-]cnc12 | 84% | 104% | 96.1% | 89.8 | 105% |  | 93.6%
22 | O=C(N/N=C\c1cc(Cl)ccc1O)N/N=C/c1cc(Cl)ccc1O | 49.6% | 47.7% | 42.3% | 46.2 | 16% | 46.1% | 44.4%
23 | CCN(CCO)CCC(=O)c1ccc([N+](=O)[O-])cc1 | 90.6% | 111% | 113% | 98.6 | 112% | 97.4% | 102%
24 | COc1ccc(-c2cc(-c3ccccc3)nc(SCCCCCC(=O)NO)n2)cc1 | 22.7% | 37.5% | 29.7% | 49.8 |  | 78.8% | 70.8%
